RE007 growth inh – less growth of the S. pombe RE007 Vpr strain | S. pombe RE007 Vpr strain, BacTiter-Glo ATP luminescence, 24 h | Potency, µM (titrated, usually from 92.2 µM), inactives show at the highest dose activity change, negative = less growth, actives largely listed as inhibitors | 360,000 compounds, 0.21% hits | AID 651644; active means well fitted falling curve with a large enough effect; inconclusive means small, poorly fitted or top-dose-only effect; inactive means no such curve, though single readings can be large or run the other way; further: on the % scale 0 is the no-effect control and ±100 the full control effect; nearly all actives have a fitted effect of over 50% in size
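Fission yeast RE007 carrying one integrated HIV-1 vpr copy, seeded at OD 0.01 in PMG+AL medium with 23 nL pinned compound. Grown 24 h at 30 degrees; viability read by BacTiter-Glo luminescence after 5 min.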
SARS PLP yeast – SARS-CoV PLP inhibition in yeast | S. cerevisiae expressing SARS-CoV PLpro, growth rescue | Potency, µM (highest dose often 32.9 µM), inactives show at the top dose activity, positive = growth rescue, most hits filed as activators | 330,000 compounds, 0.19% hits | AID 485353; further: 0% is about no effect; nearly all actives have a fitted effect of over 55% in size
NS1 inh – blocks influenza NS1 protein function. Potency, µM (titrated, usually from 46.1 µM), without a hit: at the top dose activity, positive = more growth. 270,000 compounds, 0.4% hits; further: actives are rising curves; nearly all actives have a fitted effect of over 50% in size
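In this qHTS, NS1 from influenza A is expressed in budding yeast, where it slows growth. Cells are switched from glucose to 2% galactose medium (pH 6.0, -URA), treated with compound, and growth recovery is read at OD600.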
Pf growth 96h – inhibits malaria parasite growth, 96 h; P. falciparum luciferase reporter growth, 96 h; Potency, µM (highest dose often 28.7 µM), for the others: at the highest dose activity change, negative = inhibition, usual class: inhibitors; 320,000 compounds, 6.9% hits; AID 504834; active means well fitted inhibition curve with a large enough effect; inconclusive means small, poorly fitted or top-dose-only effect, or another doubt; inactive means no such curve, though single readings can be large or run the other way; further: on the % scale 0 is the no-effect control and ±100 the full control effect
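Compounds incubated with erythrocytes infected by luciferase-expressing P. falciparum (2% hematocrit, 0.05% parasitemia final) for 96 hours, 37 C in 5% CO2. Growth inhibition scored as decreased luciferase luminescence.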
Pf growth 48h – P. falciparum growth inhibition at 48 hours (one generation) | AID 504832 | Potency, µM (series often up to 28.7 µM), inactives show at the highest dose activity change, negative = inhibition, most hits filed as inhibitors | 310,000 compounds, 5.9% hits | P. falciparum luciferase growth in erythrocytes, 48 h; active means well fitted inhibition curve with a large enough effect; inconclusive means small, poorly fitted or top-dose-only effect, or another doubt; inactive means no such curve, though single readings can be large or run the other way; further: on the % scale 0 is the no-effect control and ±100 the full control effect
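A one-generation exposure of luciferase-tagged malaria parasites in RPMI 1640/Albumax erythrocyte culture, 37 C and 5% CO2. Inhibition is inferred from decreased luminescence after adding detection reagent.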
Numbers without * were called inactive; [ ] = remark or other dose. Compounds with a hit are over-represented: about 9.5% of the library has one in this group of screens. Unless noted, the call rests on the fitted dose curve. Potency means the concentration at half of the fitted maximal effect.

Results for CC1CCN(S(=O)(=O)c2ccc3c4c2CC(=O)N4CC(C)S3)CC1 (configuration not stated) ?
RE007 growth inh: -8%; SARS PLP yeast: -3%; NS1 inh: 4%; Pf growth 96h: 12%; Pf growth 48h: 8.3µM*

Results for COc1cccc(Oc2ccc(C(F)(F)F)cc2NC(=O)CCc2nc3ccccc3c(=O)[nH]2)c1 ?
RE007 growth inh: 2%; SARS PLP yeast: 9%; NS1 inh: 29%; Pf growth 96h: 1.7µM*; Pf growth 48h: 5.9µM*

Results for Cc1[nH]c(=O)c(C(=O)/C=C/c2ccccc2F)c2c1CCCC2 ?
RE007 growth inh: 2%; SARS PLP yeast: 2%; NS1 inh: 7%; Pf growth 96h: 5.2µM*; Pf growth 48h: 3.3µM*

How did COc1ccc(CC(=O)N2CCN(c3ccccc3F)CC2)cc1OC do in these assays?
RE007 growth inh: -1%; SARS PLP yeast: 8%; NS1 inh: 8%; Pf growth 96h: 22%; Pf growth 48h: 7%

What do the screens show for `CN(C)S(=O)(=O)c1cccc(NC(=O)/C=C/c2ccc(S(=O)(=O)N3CCOCC3)cc2)c1`?
RE007 growth inh: 1%; SARS PLP yeast: 2%; Pf growth 96h: inconclusive; Pf growth 48h: 8.3µM*

What do the screens show for `O=C(C(=O)N1CCN(c2ccc(F)cc2)CC1)c1cn(CC(=O)N2CCOCC2)c2ccccc12`?
RE007 growth inh: -11%; SARS PLP yeast: 4%; NS1 inh: -10%; Pf growth 96h: 13µM*; Pf growth 48h: -6%

Results for CC(=O)Nc1ccc(-c2ccnc3c2CC(C)(C(=O)NCc2ccc(N(C)C)cc2)O3)cc1 (configuration not stated) ?
RE007 growth inh: 3%

Results for CNC(=S)N(C)CCc1cc2c(c(OC)c1C=C1C(=O)NC(=O)NC1=O)OCO2 ?
RE007 growth inh: 3%; SARS PLP yeast: 0%; NS1 inh: -1%; Pf growth 96h: 5.2µM*; Pf growth 48h: inconclusive

Results for Cn1nc(C(=O)NNC(=O)c2cccc(Cl)c2)ccc1=O ?
RE007 growth inh: 12%; SARS PLP yeast: 0%

What do the screens show for `Cc1cc[n+](C2=C([O-])c3ccccc3C(=O)/C2=N\S(=O)(=O)c2cccs2)cc1C`?
RE007 growth inh: 12%; SARS PLP yeast: -2%; NS1 inh: 13%; Pf growth 96h: 3.3µM*; Pf growth 48h: 2.6µM*

What do the screens show for `CCOc1ccccc1NS(=O)(=O)c1cccs1`?
RE007 growth inh: -12%; SARS PLP yeast: 1%; NS1 inh: -5%; Pf growth 48h: 10%

What do the screens show for `Cc1cc(C)cc(NC(=O)c2cccc(N3C(=O)C4C5C=CC(C5)C4C3=O)c2)c1` (configuration not stated)?
RE007 growth inh: 21%; SARS PLP yeast: 1%; NS1 inh: 8%; Pf growth 96h: 4.7µM*; Pf growth 48h: inconclusive

How did Cc1ccc(CNC(=O)C2CCCN(c3cnccn3)C2)cc1 (configuration not stated) do in these assays?
RE007 growth inh: -2%; SARS PLP yeast: 5%; NS1 inh: -3%; Pf growth 96h: inconclusive; Pf growth 48h: 11%

What do the screens show for `O=C(NCCCC1CCCC1)C1CCC(=O)N(Cc2ccc(Cl)cc2)C1` (configuration not stated)?
RE007 growth inh: 13%; SARS PLP yeast: -3%; NS1 inh: -37%; Pf growth 96h: 1%; Pf growth 48h: inconclusive

Results for O=C(/C=C/Nc1ccc(Oc2ccccc2)cc1)c1ccco1 ?
RE007 growth inh: -28%; SARS PLP yeast: -2%; NS1 inh: 7%; Pf growth 96h: -33%[5.75 µM]; Pf growth 48h: 270%

What do the screens show for `CCOc1cc2c(cc1OCC)-n1cccc1C(c1ccc(F)c(OC)c1)NC2` (configuration not stated)?
RE007 growth inh: -9%; SARS PLP yeast: -1%; NS1 inh: 10%; Pf growth 96h: -1%; Pf growth 48h: 10µM*

How did Cn1c(CC(=O)Nc2ccccc2C(F)(F)F)c(Sc2ccccc2)c2ccccc21 do in these assays?
RE007 growth inh: -19%; SARS PLP yeast: 25%; NS1 inh: 0%; Pf growth 96h: 0%; Pf growth 48h: 15µM*

What do the screens show for `CC(O)CCc1ccc(O)cc1` (configuration not stated)?
RE007 growth inh: 32%; SARS PLP yeast: 1%; Pf growth 96h: 4%; Pf growth 48h: 3%

From PubChem BioAssay
